The values that follow come from PubChem BioAssay (NCI).

About 83,000 compounds went through this panel and 20% of them were active in at least one assay; those are over-represented in the sample as a whole.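 Negative percent growth values reflect cell death: -40 means 40% of the cells present at the start died, and -100 means all died.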 Unmarked numbers belong to inactive results. Activity calls are given as the source filed them. Rule for the calls: active = growth percent below 10; inactive = the rest.

What all share (assay): NCI-60 one-dose screen, 48 h (100 = growth as untreated, 0 = no growth, -100 = all killed)
Holding throughout (settings): 10 µM unless noted

For test [1], the system named is SR leukemia.
The test system of test [2] is RPMI-8226 leukemia.
Test [3] deals with OVCAR-8 ovarian.
The subject of test [4] is OVCAR-5 ovarian.
The subject of test [5] is OVCAR-4 ovarian.
Test [6] deals with SK-OV-3 ovarian.
Test [7] concerns IGROV1 ovarian.
Test [8] deals with OVCAR-3 ovarian.
Test [9] has as its system HS 578T breast.
In test [10] the test system is NCI/ADR-RES ovarian.

Regarding `Nc1ccc(F)cc1F`, the growth in test [1] was 107%; in test [2], 102%; in test [3] it was 116%; in [4], 96.3%; in test [5], 123%; in [6], 116%. Moreover, the growth in [7] is 105%; in test [8], 116%; in [9] it was 108%; in [10] it was 108%.

Take `CCCNS(=O)(=O)c1ccc(Cl)cc1`: the growth was 98.9% in test [1]; 99.7% in [2]; 104% in test [3]; 110% in [4]; 102% in test [5]; 99.6% in test [6]. In addition, the growth was 105% in test [7], 109% in test [8], 88.1% in [9] and 101% in [10].

Turning to `OCC(O)COc1ccc(Cl)cc1Cl` (stereo not given), the growth in test [1] is 101%; in test [2], 102%; in [3], 92.4%; in test [4], 101%; in [5], 101%; in test [6], 91.7%. Also, the growth in test [7] was 101%; in [8], 110%; in [9] it was 102%; in test [10], 110%.

Turning to `ClCC(Cl)C1CCC(Cl)C(Cl)C1` (stereo not given), the growth in test [1] was 99.5%; in [2] it was 100%; in test [3], 95.6%; in test [4], 105%; in [5], 104%; in test [6] it was 100%. Also, the growth is 117% in test [7], 114% in test [8], 103% in test [9] and 104% in [10].

For the molecule `CC(C)N(C(=O)c1ccccc1)C(C)C`, the growth in test [1] is 110%; in test [2], 105%; in test [3], 111%; in test [4], 96.3%; in [5] it was 109%; in [6], 114%. The growth is 116% in test [7], 108% in test [8], 108% in [9] and 115% in test [10].

`NC(=O)c1cc2c3ccccc3ccn2c1-c1ccccc1`: the growth in test [1] was -22.3% (active); in test [2], 7.04% (active); in [3], 8.3% (active); in test [4] it was 33.5%; in [5], 43.2%; in test [6], 12.7%. Further, the growth is 20.2% in test [7], -20.6% (active) in test [8], 70.3% in [9] and -12% (active) in test [10].

With `Cc1nc(O)cc(=O)[nH]1`, the growth is 114% in [1]; 114% in test [2]; 105% in test [3]; 110% in test [4]; 114% in test [5]; 121% in test [6]. Also, the growth was 106% in [7], 115% in test [8], 91.4% in [9] and 108% in [10].

Regarding `COc1cc(N)c2ncccc2c1Cl`, the growth in [1] is 91.3%; in test [2] it was 83.9%; in test [3], 103%; in test [4], 90.2%; in [5], 128%; in test [6] it was 105%. The growth in [7] is 117%; in test [8], 118%; in test [9], 130%; in test [10] it was 112%.

As to `CN(C)c1ccc(O)c2c1CC1CC3C(N(C)C)C(=O)C(C(N)=O)=C(O)C3(O)C(=O)C1=C2O` (stereo not given), the growth in [1] was 24.1%; in test [2], 20.6%; in test [3], 38.3%; in test [4], 63.4%; in [5], 57.8%; in [6], 45.2%. For the same molecule, the growth in test [7] is 38.4%; in test [8] it was 46.6%; in test [9], 48.9%; in test [10], 66.7%.

Take `CCOC(=O)C(=O)CC(=O)c1ccccc1`: the growth is 79.7% in test [1]; 98.4% in test [2]; 101% in test [3]; 95.1% in [4]; 104% in test [5]; 111% in [6]. In addition, the growth in test [7] is 93.3%; in test [8], 106%; in test [9] it was 106%; in test [10], 93.1%.

Take `O=C(O)c1cc(I)ccc1O`: the growth is 103% in test [1]; 107% in test [2]; 109% in test [3]; 97.5% in test [4]; 107% in [5]; 103% in [6]. In addition, the growth in test [7] is 114%; in test [8], 116%; in test [9], 111%; in test [10], 98%.

In the case of `CCOC(=O)c1c(C)[nH]c(C)c1C=O`, the growth in test [1] was 84.4%; in test [2] it was 89.7%; in [3], 94.5%; in test [4], 96.4%; in test [5], 107%; in [6], 94%. For the same molecule, the growth in [7] was 103%; in test [8] it was 112%; in [9] it was 98.9%; in [10] it was 107%.

Take `CCC(C)C1CCC(O)CC1` (stereo not given): the growth was 93.7% in test [1]; 107% in test [2]; 100% in [3]; 108% in [4]; 99.4% in [5]; 109% in test [6]. In addition, the growth in test [7] is 110%; in [8] it was 108%; in test [9], 104%; in test [10], 103%.

Consider `CC(C)c1ccc(C(=O)OCCCl)cc1`, for which the growth is 106% in [1]; 221% in test [2]; 94% in test [3]; 96.5% in [4]; 104% in [5]; 101% in test [6]. Further, the growth in test [7] was 109%; in test [8] it was 123%; in test [9], 94.7%; in test [10], 102%.

For the molecule `CC(C)N(CCCC#N)C(C)C`, the growth was 108% in test [1]; 98.2% in test [2]; 92.8% in test [3]; 96.7% in test [4]; 88.7% in test [5]; 110% in [6]. Besides, the growth was 103% in test [7], 108% in [8], 86.7% in [9] and 121% in test [10].

As to `CCC(=O)Oc1ccc2ccccc2c1`, the growth in test [1] is 106%; in test [2] it was 100%; in [3], 100%; in [4], 103%; in test [5], 101%; in test [6] it was 98.9%. The growth is 106% in [7], 108% in [8], 81% in test [9] and 96.8% in test [10].
